Compound activity deposited in PubChem BioAssay by National Center for Advancing Translational Sciences (NCATS).
D2 PAM-1 – HTS Assay for Positive Allosteric Modulators of the Human D2 Dopamine Receptor: Primary Screen for Potentiators; AID 485347, 2010; actives 0.34% (n = 340,000); HEK293 T-REx D2, calcium flux, EC20 dopamine potentiation; potentiation, % at 10 µM;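 active = potentiation over 3 SD above the plate norm, cut at about 30% in these data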; also: 0% is about no effect
Target sequence (P14416 whole entry, looked up): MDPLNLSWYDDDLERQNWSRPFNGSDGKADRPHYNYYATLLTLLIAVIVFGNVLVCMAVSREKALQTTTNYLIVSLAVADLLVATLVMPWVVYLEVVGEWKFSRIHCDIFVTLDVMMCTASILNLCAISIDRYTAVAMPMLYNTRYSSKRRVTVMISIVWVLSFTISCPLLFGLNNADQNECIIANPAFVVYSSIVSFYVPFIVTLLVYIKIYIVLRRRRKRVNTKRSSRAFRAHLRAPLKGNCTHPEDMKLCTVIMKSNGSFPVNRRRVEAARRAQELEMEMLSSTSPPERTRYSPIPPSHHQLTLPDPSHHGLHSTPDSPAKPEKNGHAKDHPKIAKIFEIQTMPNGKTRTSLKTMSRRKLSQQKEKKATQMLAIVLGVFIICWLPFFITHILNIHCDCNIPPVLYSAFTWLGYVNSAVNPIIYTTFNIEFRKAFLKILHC
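Primary screen. Calcium kinetics in induced HEK293 T-REx D2 cells: compound pre-addition 180 s, EC20 dopamine, 180 s more.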
D2 PAM-2 – Beta-Arrestin HTS for Positive Allosteric Modulators of the Human D2 Dopamine Receptor: Potentiators. D(2) dopamine receptor (Homo sapiens), P14416. DiscoveRx D2 beta-arrestin cells, luminescence, 90 min; 100% = 57 uM dopamine signal. potentiation, % (concentration not given with the values). actives 0.23% (n = 360,000); in the data active = potentiation above about 50%; inconclusive = mostly about 30% to 49%
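PathHunter beta-arrestin assay in DiscoveRx D2 cells. Compounds were added with an EC20 of dopamine (50 nM final) for 90 min at 37 deg C. Luminescence was read 1 h after detection reagent, with 57 uM dopamine as the EC100 control.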
D2 antagonist – HTS Assay for Allosteric Antagonists of the Human D2 Dopamine Receptor: Primary Screen for Antagonists. inhibition, % at 10 µM. D(2) dopamine receptor (Homo sapiens), P14416. HEK293 TREx D2 cells, calcium flux, dopamine EC80. actives 2% (n = 340,000). AID 485344, 2010; in the data active = inhibition above about 30%; inactive = below that, where a call was filed; also: 0% is about no effect
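Read-out: kinetic calcium fluorescence (1 cycle/s) in inducible HEK293 T-REx D2 cells after an EC80 dopamine addition that followed 180 s compound preincubation. Loss of the dopamine response indicates antagonism.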
D2 ag-1 – HTS Assay for Allosteric Agonists of the Human D2 Dopamine Receptor: Primary Screen for Agonists. AID 485358, 2010. HEK293 T-REx D2 cells, calcium flux agonist mode. D(2) dopamine receptor (Homo sapiens), P14416. actives 0.53% (n = 340,000). activation, % at 2 µM;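 active = activation over 3 SD above normal in the single-dose calcium agonist read, cut at about 30% in these data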; also: 0% is about no effect
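Tetracycline-induced HEK293 T-REx cells with force-coupled D2 receptor, plated overnight at 30 C, loaded with no-wash calcium dye. After a 10 s baseline, compound was pin-added and calcium flux read kinetically for 180 s; calcium rises flagged agonists.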
D2 ag-2 – Beta-Arrestin HTS for Positive Allosteric Modulators of the Human D2 Dopamine Receptor: Agonists; actives 0.084% (n = 360,000); activation, % (test concentration not listed); DiscoveRx PathHunter D2 beta-arrestin, luminescence, 90 min; 100% = 57 uM dopamine signal; in the data active = activation above about 40%; inconclusive = between about 15% and that limit
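Agonist mode: compounds alone added to overnight-plated D2 PathHunter cells for 90 min at 37 C, with 57 uM final dopamine (EC100) defining full response. Beta-arrestin recruitment detected by chemiluminescent reagent, read after 1 h at ambient temperature.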
D3 ag – qHTS of D3 Dopamine Receptor Agonist: D3 Dopamine Receptor B-arrestin Agonist Confirmatory Assay; shares compounds with D2 ag-1; DiscoveRx D3 beta-arrestin cells, luminescence, 90 min; Potency, µM (titrated, usually from 76.9 µM), without a hit: at the top dose activation, most hits filed as activators; actives 4% (n = 2,300); AID 720506, 2013;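 also: potency is read from the fitted curve at half-maximal effect; 100% = dopamine control response; nearly all actives have a fitted effect of over 70% in size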
D2 ag-3 – qHTS of D3 Dopamine Receptor Agonist: D2 Dopamine Receptor B-arrestin Agonist Counterscreen; shares compounds with D2 ag-1; DiscoveRx PathHunter D2 beta-arrestin, luminescence, 90 min; response scale: percent relative to full dopamine signal; Potency, µM (series often up to 76.9 µM), for the others: at the highest dose activation, most hits filed as activators; actives 5.9% (n = 2,300); AID 720507, 2013; also: potency is read from the fitted curve at half-maximal effect; % of control where 0% means no effect; nearly all actives have a fitted effect of over 70% in size
* marks the source's active call; other numbers are inactive results; ? = inconclusive; . = not tested or not shown; ! = not confirmed by another sample. Only some compounds are listed: those with a hit (about 2.4% of all), similar ones and a draw of the others. Unless noted, calls follow the shape of the dose curve; as a rule, active = well fitted activation curve with a large enough effect; inconclusive = small, poorly fitted or top-dose-only effect; inactive = flat fitted curve, though single readings scatter.

SMILES	D2 PAM-1	D2 PAM-2	D2 antagonist	D2 ag-1	D2 ag-2	D3 ag	D2 ag-3
CCN(CC)S(=O)(=O)c1cc(NC(=O)c2ccc(-n3cncn3)c([N+](=O)[O-])c2)ccc1C	-19	8	-19	57*	6	20%	17%
CC1CCN(C(=S)NC(=O)c2ccco2)CC1	16	-6	-9	-1	-1	.	.
CC(NC(=O)Cn1ncc2c3ccccc3n(Cc3ccc(F)cc3)c2c1=O)c1ccccc1 (configuration not stated)	1	.	.	0	.	.	.
Cc1ccc(C)c(OCC(=O)NNC(=O)CCN2CCN(c3ccccc3)CC2)c1	-33	-13	80*	78*	15	18%	?
O=C(NCCCN1CCN(c2ccccc2F)CC1)C1CCC(=O)N1C1CCCC1 (configuration not stated)	-17	-5	66*	72*	4	9%	?
COc1cc(C2NC(=O)NC(C)=C2C(=O)OCc2ccc(C)cc2)cc(OC)c1OC (configuration not stated)	-12	-16	35*	0	-6	-6%	-1%
O=C(Nc1ccnn1C1CCN(Cc2cccnc2)CC1)c1ccccc1Cl	5	7	-7	0	-3	.	.
Cc1ccccc1NC(=O)CN1CCc2ccccc2C1	-24	-12	40*	68*	?	?	?
COc1ccc(CNC(=O)CCc2c(C)nn(-c3ccc(N4CCCCC4)nn3)c2C)c(OC)c1	-2	.	.	2	.	.	.
Cc1cc(C)cc(NC(=O)c2ncn(-c3ccccc3)n2)c1	-21	.	.	-2	.	.	.
Cc1ccc(NC(=O)CN2C(=O)c3ccccc3S2(=O)=O)cc1C	-3	-5	-3	0	-3	.	.
Cc1ccc(Nc2nc(N)c([N+](=O)[O-])c(N3CCOCC3)n2)cc1C	21	-6	3	-2	-9	.	.
COc1ccc(OC)c(NC(=O)CCN2CCN(c3ccccc3)CC2)c1	-28	6	80*	87*	?	?	?
O=C(NCc1ccccc1)c1nc[nH]c1C(=O)N1CCc2ccccc2C1	.	-13	.	.	1	.	.
O=C1C=C(c2ccc3cc[nH]c3c2)C[C@@H](c2ccc3c(c2)OCO3)C1	1	-8	-13	0	5	.	.
C=CCn1c(SCCCC)nc(O)cc1=O	-12	-7	31*!	15	-2	1%	-1%
COc1ccc(-c2cc(C)no2)cc1S(=O)(=O)NCCCN1CCN(c2ccccc2)CC1	-31	-6	80*	78*	7	24%	?
COc1cccc(CN2CCN(C3CCN(c4ccccc4C)CC3)CC2CCO)c1 (configuration not stated)	-26	-8	27	60*	-8	-12%	3%
CCc1ccc(Cn2c(CNS(=O)(=O)c3ccc4c(c3)CCCC4)nc3cccnc32)cc1	-5	.	.	1	.	.	.
O=C(NCCCN1CCN(c2cccc(Cl)c2)CC1)c1cccc(N2CCCC2=O)c1	-24	-42	13	48*	2	-4%	7%
O=C(CN1CCN(c2ccccn2)CC1)Nc1ccccc1Br	-21	10	38*	47*	?	-3%	19%
O=C1CC(c2nc3ccccc3n2CCCOc2ccccc2)CN1c1ccc(F)cc1 (configuration not stated)	-8	.	.	0	.	.	.
CNC[C@H](O)c1cccc(O)c1	-28	5	91*	77*	2	-1%	?
CCCc1ccc(OCC(O)CN2CCN(c3ccccn3)CC2)cc1 (configuration not stated)	-20	-11	74*	78*	?	1.3µM*	?
CCN1C(=O)CC(Sc2ccccc2C(=O)O)C1=O (configuration not stated)	1	4	-4	-1	15	.	.
SMILES	D2 PAM-1	D2 PAM-2	D2 antagonist	D2 ag-1	D2 ag-2	D3 ag	D2 ag-3
CCOc1ccccc1C(=O)NCC(=O)NNC(=O)CN(C)S(=O)(=O)c1ccc(Cl)cc1	.	-10	.	.	?	?	?
CC(=O)SC1CC(=O)N(c2c(C)cccc2C)C1=O (configuration not stated)	-20	-9	27	55*	-7	-17%	-12%
O=C(c1cccs1)N1CCN(Cc2ccccc2)CC1	-26	24	64*	75*	41*	?	?
Cn1c2ccccc2c2cnn(CC(=O)NCCCN3CCN(c4ccccc4F)CC3)c(=O)c21	-24	-7	63*	69*!	3	13%	26%
CCN1CCc2c(sc(NC(=O)c3ccc(S(=O)(=O)N4CCCC(C)C4)cc3)c2C(=O)OC)C1 (configuration not stated)	-16	.	.	0	.	.	.
CCOC(=O)c1ccc2c(c1)N(Cc1cccc(C(F)(F)F)c1)C(=O)c1ccccc1S2(=O)=O	-2	.	.	0	.	.	.
Cc1ccc(-c2[nH]ncc2CN2CCN(C(=O)c3cccs3)CC2)cc1C	-32	-15	66*	77*	6	?	21%
Cc1ccc(S(=O)(=O)n2cc(-c3ccccc3)c(N)n2)cc1	-3	-8	4	-1	-2	.	.
COC(=O)CCN(C(=O)C12CC3CC(CC(C3)C1)C2)c1ccccn1	-19	?	33*	69*	?	-4%	?
COc1ccccc1C(=O)Nc1cc(Cl)ccc1O	-4	-6	4	1	1	.	.
COc1ccc(OC)c(C2CC(=O)c3c([nH]c(C(=O)OCc4ccc(C)cc4)c3C)C2)c1 (configuration not stated)	0	.	.	1	.	.	.
CNC(=S)NC1CC2CCCC(C1)N2Cc1ccccc1OC (configuration not stated)	-8	-17	0	1	1	.	.
COc1cc(C=NCC2OCCc3ccccc32)cc(OC)c1 (configuration not stated)	-12	-7	-4	42*	5	12%	9%
Cc1ccc(C(=O)Nc2ccc3oc(-c4ccc(C(C)(C)C)cc4)nc3c2)cc1	4	.	.	0	.	.	.
CCCS(=O)(=O)Nc1cc(-c2cn3cccc(C)c3n2)ccc1C	-2	.	.	0	.	.	.
